About 79,000 compounds went through this panel and 15% of them were active in at least one assay; those are over-represented in the sample as a whole. Cut-off read from the data, not from the text of the source: active = growth inhibition above about 70%; inactive = the rest. Where a SMILES comes first, the peptide text is derived from it. [ ]: non-standard residue; d: D form. The star is where a group is joined. NMeF = CN[C@@H](Cc1ccccc1)C(=O)O; NMeV = CN[C@H](C(=O)O)C(C)C; Boc = CC(C)(C)OC(=O)*; OBn = c1ccc(CO*)cc1
Tests used:
[1] = NCI Yeast Anticancer Drug Screen. Data for the rad50 strain (AID 155);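 note: 0% = growth of vehicle-only cultures of the same strain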; conditions: S. cerevisiae rad50 strain growth inhibition, hits give high values; at 50.0 µM unless noted
Summary of the method: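 Vehicle-treated cultures provide the reference for the growth inhibition reported for compound-exposed, repair-deficient yeast.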

[2] = NCI Yeast Anticancer Drug Screen. Data for the mec2-1 strain (AID 157); conditions: S. cerevisiae mec2-1 strain, hits give high values; at 50.0 µM unless noted
Summary of the method: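 Growth inhibition is read against vehicle-treated controls after compound exposure of the mec2-1 yeast strain, which is defective in DNA damage repair or cell cycle control.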

[3] = NCI Yeast Anticancer Drug Screen. Data for the sgs1 mgt1 strain (AID 161);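 note: 0% = growth of cultures given vehicle only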; conditions: S. cerevisiae sgs1 mgt1 strain, hits give high values; at 50.0 µM unless noted
Summary of the method: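 Yeast cells carrying a defined DNA-repair defect were exposed to test compounds. Growth inhibition was measured relative to vehicle-treated controls.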

[4] = NCI Yeast Anticancer Drug Screen. Data for the cln2 rad14 strain (AID 165);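 note: 0% = growth equal to vehicle treated cultures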; conditions: S. cerevisiae cln2 rad14 strain, hits give high values; at 50.0 µM unless noted
Summary of the method: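 Growth inhibition, relative to vehicle-treated controls, is the read-out. The test organism is a yeast strain with defined genetic alterations, cln2 rad14.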

[5] = NCI Yeast Anticancer Drug Screen. Data for the bub3 strain (AID 167); conditions: S. cerevisiae bub3 mutant strain, hits give high values; at 50.0 µM unless noted
Summary of the method: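 Mutant yeast screening strain plus compound; vehicle-treated cultures serve as the 0% inhibition reference.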

[6] = NCI Yeast Anticancer Drug Screen. Data for the mlh1 rad18 strain (AID 175); conditions: S. cerevisiae mlh1 rad18 strain growth inhibition, hits give high values; at 50.0 µM unless noted
Summary of the method: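 Cells of a genetically altered yeast strain, deficient in DNA damage repair, were treated with compound. Their growth was then compared with that of vehicle-treated cultures to give inhibition.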

Measured: growth inhibition

Cc1ccc2c(c1)P(=O)(O)c1cc(C)ccc1S2
inactive: [1] -12.4% | [2] -16.6% | [3] 14.4% | [4] 22.4% | [5] -4.05% | [6] 19.7%

Nc1cc(S(=O)(=O)O)c(O)c2c1C(=O)c1c(O)c(S(=O)(=O)O)cc(N)c1C2=O
inactive: [1] -17.6% | [2] -1.75% | [3] -2.55% | [4] -12.8% | [5] -9.35% | [6] -18%

CCCCCCC(O)C[N+](=O)[O-] (stereo unspecified)
inactive: [1] 0.3% | [2] -28.9% | [3] -11.8% | [4] -5% | [5] -2.75% | [6] -3.9%

COc1ccc(Cl)cc1NC(=O)Oc1ccc(NC(C)=O)cc1
inactive: [1] 3.2% | [2] -0.6% | [3] -1.15% | [4] -1.3% | [5] 11% | [6] 4.25%

CSc1nc2c(nc(N)n2C2OCC(O)C(O)C2O)c(=O)n1C (stereo unspecified)
inactive: [1] 12.1% | [2] 14.1% | [3] 22.6% | [4] 32.6% | [5] 17.9% | [6] 32.2%

C=C=C(C)[Si](C)(C)C
inactive: [1] -14.8% | [2] 3.85% | [3] -29.9% | [4] -3.25% | [5] -51.5% | [6] -45.9%

CC(C)[C@@H](C(=O)N1CCC[C@H]1C(=O)OCc1ccccc1)N(C)C(=O)[C@H](C(C)C)N(C)C(=O)[C@H](Cc1ccccc1)N(C)C(=O)[C@H](NC(=O)OC(C)(C)C)C(C)C (Boc-[dV][NMeF][NMeV][NMeV]P-OBn)
inactive: [1] -41.9% | [2] -42.1% | [3] -38.2% | [4] -38.1% | [5] -42.6% | [6] -36.3%

COC(=O)/C(C#N)=N/O
inactive: [1] 16.6% | [2] -39.1% | [3] -22.8% | [4] 8.4% | [5] -7.7% | [6] -21.6%

CCOC(=O)CC/C=N/Nc1ccc([N+](=O)[O-])cc1[N+](=O)[O-]
inactive: [1] 20.6% | [2] -14% | [3] 6.7% | [4] -45.5% | [5] 6.55% | [6] 0%

COc1cc2c(c3oc4c(O)cccc4c(=O)c13)CC(C(C)(O)CO)O2 (stereo unspecified)
inactive: [1] 24.2% | [2] -11.6% | [3] -23.4% | [4] -9.25% | [5] -42.8% | [6] -33.6%

CCc1cc(C(=O)OC/C(C)=N/O)c2ccccc2n1
inactive: [1] -18.8% | [2] -0.65% | [3] -10.1% | [4] -18.4% | [5] 30.4% | [6] -22.6%

CC(C)(C)OC(=O)COc1ccc(NC(=O)COc2ccc(Cl)c(Cl)c2)cc1
inactive: [1] -17.4% | [2] -22.2% | [3] -10.2% | [4] -28.8% | [5] -1.8% | [6] -8.6%

Nc1nc2ncn(CCO)c2c(=O)[nH]1
inactive: [1] 9.4% | [2] 1.95% | [3] 2.8% | [4] -0.65% | [5] 3.35% | [6] 16.4%

CC(C)CCCC(C)C1CCC2C3CC4OC45CC(O)CCC5(C)C3CCC12C (stereo unspecified)
inactive: [1] 42.4% | [2] 18.1% | [3] 47.7% | [4] 7.3% | [5] -1.1% | [6] 29.4%

CC(C)CC(NC=O)C(=O)O (stereo unspecified)
inactive: [1] 11.2% | [2] 1.85% | [3] -0.4% | [4] 9.45% | [5] -0.3% | [6] 8.35%

Cc1c(NC(=O)CSC(=S)N(C)C)c(=O)n(-c2ccccc2)n1C
inactive: [1] -1.1% | [2] -2.45% | [3] -18.4% | [4] 6.75% | [5] -35.8% | [6] -53.4%

CNC(=O)NC(c1ccc(F)cc1)c1cc2c(cc1O)OCO2 (stereo unspecified)
inactive: [1] -2.2% | [2] -16.4% | [3] -2.4% | [4] 12.6% | [5] -1.8% | [6] 12.4%

COc1cccc2c1C(=O)c1c(O)c3c(c(O)c1C2=O)CC1(O)CC3OC1(C)OC (stereo unspecified)
inactive: [1] 1.2% | [2] 9.1% | [3] -19.2% | [4] 24.2% | [5] -1.35% | [6] 2.65%

CCN(CC)CCCC(C)NCC1C(O)CCC2CN3CCc4c([nH]c5ccccc45)C3CC21 (stereo unspecified)
inactive: [1] 23.8% | [2] 9.45% | [3] 25.2% | [4] 23.6% | [5] 18.6% | [6] 25.1%

COc1cccc2c(SC)c(C)[nH]c12
inactive: [1] 14.9% | [2] -0.4% | [3] 18.8% | [4] -0.05% | [5] -19.8% | [6] 14.8%

OC1(C#CC#CC2(O)CCCCC2)CCCCC1
inactive: [1] 12.9% | [2] 15.7% | [3] 0.2% | [4] 10.1% | [5] 3.4% | [6] 4.2%
